Reference: the supplement of paper PMC6992640
Structures can show the parent of a compound that is named as a salt. ± gives the standard deviation of the averaged measurements.

Assays:
Assay in all cases: cell viability (% of vehicle); higher = less cytotoxic
Settings in all cases: 10 µM; 72 h
HCI01 = system: HCI01 (cells of a triple-negative basal-like breast cancer xenograft)
HCI03 = system: HCI03 (cells of an ER-positive luminal breast cancer xenograft)
HCI09 = system: HCI09 (cells of a triple-negative luminal androgen receptor type breast cancer xenograft)
HCI11 = system: HCI11 (cells of an ER-positive luminal breast cancer xenograft)
HCI13 = system: HCI13 (cells of an ER-positive luminal breast cancer xenograft)
HCI16 = system: HCI16 (cells of a triple-negative basal-like breast cancer xenograft)
UCD52 = system: UCD52 (cells of a triple-negative basal-like breast cancer xenograft)
WHIM2 = system: WHIM2 (cells of a triple-negative basal-like breast cancer xenograft)
WHIM30 = system: WHIM30 (cells of a triple-negative basal-like breast cancer xenograft)
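Further: PDX cells carrying CMV promoter-driven luciferase, viability read as total photon flux per second by IVIS imaging following D-luciferin, vehicle control 0.1% DMSO.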

SMILES	cell viability (HCI01)	cell viability (HCI03)	cell viability (HCI09)	cell viability (HCI11)	cell viability (HCI13)	cell viability (HCI16)	cell viability (UCD52)	cell viability (WHIM2)	cell viability (WHIM30)
O=C(CCCN1CCC(O)(c2ccc(Cl)cc2)CC1)c1ccc(F)cc1 [Haloperidol]	63.3 ± 37	102	86.1 ± 10	90	89.6 ± 9.9	117	61.6 ± 2.5	90.8 ± 36	121 ± 8.7
CN[C@H](CC(C)C)C(=O)N[C@H]1C(=O)N[C@@H](CC(N)=O)C(=O)N[C@H]2C(=O)N[C@H]3C(=O)N[C@H](C(=O)N[C@H](C(=O)O)c4cc(O)cc(O)c4-c4cc3ccc4O)[C@H](O)c3ccc(c(Cl)c3)Oc3cc2cc(c3O[C@@H]2O[C@H](CO)[C@@H](O)[C@H](O)[C@H]2O[C@H]2C[C@](C)(N)[C@H](O)[C@H](C)O2)Oc2ccc(cc2Cl)[C@H]1O [Vancomycin hydrochloride]	125 ± 1.7	110	146 ± 38	92.4	195 ± 13	167	122 ± 7.7	107 ± 4.2	148 ± 22
O=C1NC(=O)[C@@H](c2c[nH]c3ccccc23)[C@H]1c1cn2c3c(cccc13)CCC2 [Tivantinib (ARQ 197)]	161 ± 20	81	51.5 ± 4.9	111	43.6 ± 9.6	125	81.8 ± 4.7	107 ± 11	147 ± 26
CC(S)C(=O)NCC(=O)O (stereo not given) [Tiopronin (Thiola)]	104 ± 4.1	109	54.6 ± 48	107	105 ± 18	99.3	93.7 ± 3.6	103 ± 14	115 ± 4.5
O=C(O)/C=C/c1ccc(O)c(O)c1 [Caffeic acid]	88 ± 6.6	115	107 ± 24	93.3	89.9 ± 9.4	137	97.2 ± 6	86.5 ± 20	89.4 ± 2.4
COC(=O)C(c1ccccc1Cl)N1CCc2sccc2C1.O=S(=O)(O)O (stereo not given) [Clopidogrel]	102 ± 3	115	91 ± 13	119	103 ± 4.8	101	76.7 ± 16	80.012 ± 0.0022	136 ± 6.6
COc1ccc2[n-]c(S(=O)Cc3ncc(C)c(OC)c3C)nc2c1.COc1ccc2[n-]c(S(=O)Cc3ncc(C)c(OC)c3C)nc2c1.[Mg+2] (stereo not given) [Esomeprazole Magnesium]	77 ± 60	143	84.6 ± 31	92.6	165 ± 18	112	99.55 ± 0.87	94.2 ± 9.3	181 ± 29
COC(=O)C=CC(=O)OC [Dimethyl Fumarate]	126 ± 22	129	104 ± 5.7	95.4	70.4 ± 15	113	94.6 ± 3.6	134 ± 30	128 ± 18
CCN(CC)CCOC(=O)c1ccc(N)cc1 [Procaine]	99.4 ± 4.1	122	105 ± 23	87	96.765 ± 0.018	102	88.1 ± 3.5	97.3 ± 23	95.2 ± 24
COC(=O)CCc1ccc(OCC(O)CNC(C)C)cc1.Cl (stereo not given) [Esmolol HCl]	133 ± 46	121	96.2 ± 1.9	95.3	96.8 ± 12	122	105 ± 18	108 ± 17	113 ± 2.2
CN(C)CCN1C(=O)c2cccc3cc(N)cc(c23)C1=O [Amonafide]	103 ± 4	69.4	42.7 ± 14	90.4	64.7 ± 3.1	196	138 ± 26	55.5 ± 5.5	78.5 ± 1.6
CCOC(=O)C(CCc1ccccc1)NC1CSC(c2cccs2)CN(CC(=O)O)C1=O.Cl (stereo not given) [Temocapril HCl]	80.7 ± 40	103	106 ± 31	82.3	116 ± 9.8	101	88.7 ± 3.7	99 ± 12	114 ± 13
O=C(Oc1ccccc1C(=O)O)c1ccccc1O [Sasapyrine]	113 ± 14	109	108 ± 17	104	74.4 ± 6.4	122	90.2 ± 1.2	123 ± 24	142 ± 7.2
Cc1cccc(Nc2ccccc2C(=O)O)c1C [Mefenamic Acid]	103 ± 23	102	118 ± 43	98.1	113 ± 6.7	90.9	94.4 ± 5.6	109 ± 6	112 ± 1.5
NCCS(=O)(=O)O [Taurine]	105 ± 23	119	101 ± 18	86.6	61.4 ± 7.8	115	75.92 ± 0.27	109 ± 19	115 ± 9.7
C[N+](C)(C)CCO.[Cl-] [Choline Chloride]	135 ± 42	120	89.2 ± 11	78.8	73.78 ± 0.7	116	85.6 ± 10	105 ± 17	101 ± 3.5
CN1CCN(c2nc(C3=C(c4c[nH]c5ccccc45)C(=O)NC3=O)c3ccccc3n2)CC1 [Sotrastaurin (AEB071)]	134 ± 40	102	173 ± 34	136	109 ± 1.9	111	63.9 ± 1.5	195 ± 10	111 ± 6.1
O=c1[nH]c(=O)n(C2CC(O)C(CO)O2)cc1F (stereo not given) [Floxuridine]	122 ± 5.9	103	103 ± 20	131	84.4 ± 5.7	161	167 ± 12	105 ± 13	149 ± 34
COC1=CC=C(/C(C2=CC=C(OC)C=C2)=C(Cl)/C3=CC=C(OC)C=C3)C=C1 [Chlorotrianisene]	85.2 ± 4.9	125	86.2 ± 23	101	76.3 ± 15	95.5	89.8 ± 13	95 ± 1.6	96.58 ± 0.32
CCOC(=O)C1=CC(OC(CC)CC)C(NC(C)=O)C(N)C1.O=P(O)(O)O (stereo not given) [Oseltamivir phosphate]	111 ± 30	126	93.5 ± 5.9	95.4	93.1 ± 9	124	105 ± 16	98.9 ± 12	113 ± 1.6

SMILES	cell viability (HCI01)	cell viability (HCI03)	cell viability (HCI09)	cell viability (HCI11)	cell viability (HCI13)	cell viability (HCI16)	cell viability (UCD52)	cell viability (WHIM2)	cell viability (WHIM30)
Cn1c(=O)c2[nH]cnc2n(C)c1=O [Theophylline]	98.1 ± 19	123	94 ± 22	66.9	92.4 ± 1.1	117	103 ± 5.6	86.5 ± 16	95.8 ± 16
COc1ccc(CC2c3cc(OC)c(OC)cc3CC[N+]2(C)CCC(=O)OCCCCCOC(=O)CC[N+]2(C)CCc3cc(OC)c(OC)cc3C2Cc2ccc(OC)c(OC)c2)cc1OC.O=S(=O)([O-])c1ccccc1.O=S(=O)([O-])c1ccccc1 (stereo not given) [Cisatracurium Besylate]	177 ± 73	129	102 ± 17	109	80.4 ± 3.9	129	119 ± 6.3	65.1 ± 7.3	120 ± 7
CC1Cc2ccccc2N1NC(=O)c1ccc(Cl)c(S(N)(=O)=O)c1 (stereo not given) [Indapamide]	98 ± 9.9	100	94.6 ± 4.7	88.8	110 ± 14	128	80.2 ± 1.6	107 ± 18	105 ± 3.4
Cc1c(OCC(F)(F)F)ccnc1CS(=O)c1nc2ccccc2[nH]1 (stereo not given) [Dexlansoprazole]	188 ± 46	149	94.9 ± 51	134	188 ± 57	170	143 ± 8.5	173 ± 16	186 ± 9.4
CC1c2cccc(O)c2C(O)=C2C(=O)C3(O)C(O)=C(C(N)=O)C(=O)C(N(C)C)C3C(O)C21.Cl (stereo not given) [Doxycycline HCl]	91.6 ± 4.1	106	90.6 ± 17	83.7	84 ± 14	104	89.9 ± 2.7	118 ± 14	98.7 ± 9.1
Cl.NCCS [Cysteamine HCl]	112 ± 4.3	112	93.4 ± 4.4	95.8	79.5 ± 5.4	108	92.8 ± 18	102.7 ± 1	102 ± 7
c1ccc2[nH]c(-c3cscn3)nc2c1 [Thiabendazole]	148 ± 9.3	160	82.8 ± 82	162	162 ± 8.2	119	167 ± 15	120 ± 13	102.2 ± 0.2
CC(=O)c1c(C)c2cnc(Nc3ccc(N4CCNCC4)cn3)nc2n(C2CCCC2)c1=O.Cl	134 ± 73	141	86.1 ± 9.9	152	110 ± 31	114	82.86 ± 0.55	88.8 ± 7.7	132 ± 6.1
CC(Nc1ncnc2nc[nH]c12)c1cc2cccc(Cl)c2c(=O)n1-c1ccccc1 (stereo not given)	91.5 ± 1.5	53.1	71.9 ± 26	66.4	45.8 ± 4.9	81.8	67.3 ± 1.7	51.1 ± 15	95.3 ± 2.1
c1ccc(-c2ccc(C(c3ccccc3)n3ccnc3)cc2)cc1 (stereo not given) [Bifonazole]	93.4 ± 4.3	108	74 ± 1.6	95.3	84.3 ± 22	108	149 ± 50	121 ± 1.4	126 ± 20
COc1ccc2[nH]cc(CCNC(C)=O)c2c1 [Melatonin]	112 ± 10	134	106 ± 2.2	97.8	108 ± 3.3	109	127 ± 5.4	121 ± 26	158 ± 17
O=C1CN(/N=C/c2ccc(-c3ccc([N+](=O)[O-])cc3)o2)C([O-])=N1.[Na+] [Dantrolene, sodium salt]	98.7 ± 15	174	83.5 ± 7.8	99.1	105 ± 9.9	110	92.4 ± 4.7	104 ± 4	130 ± 7.4
NC(CSCCCO)C(=O)O (stereo not given) [Fudosteine]	91 ± 9.3	103	87.1 ± 7.6	94.5	107 ± 11	96.1	77.3 ± 4.8	112 ± 14	91.1 ± 8.5
Cl.Cl.NCCc1cnc[nH]1 [Histamine 2HCl]	118 ± 14	129	105 ± 8.2	105	124 ± 16	111	87.8 ± 4.6	81.3 ± 5.9	122 ± 5.2
NC(=O)C(CCC(F)(F)F)N(Cc1ccc(-c2ncon2)cc1F)S(=O)(=O)c1ccc(Cl)cc1 (stereo not given)	96 ± 23	142	67.5 ± 2.2	75.5	102 ± 16	96.7	81.58 ± 0.81	107.6 ± 0.73	124 ± 13
Cc1cc(C#N)cc(C)c1Oc1nc(Nc2ccc(C#N)cc2)nc(N)c1Br [Etravirine (TMC125)]	107 ± 6.5	127	91.9 ± 4.6	93.4	86.559 ± 0.026	109	99.3 ± 18	92.3 ± 3.6	137.8 ± 0.96
CCCCCCCCCCCC(CC1OC(=O)C1CCCCCC)OC(=O)C(CC(C)C)NC=O (stereo not given) [Orlistat]	126.7 ± 0.42	122	123 ± 42	110	97.6 ± 13	81.3	76.1 ± 1	79.1 ± 21	123 ± 6.8
O=C1OC(C(O)CO)C([O-])=C1O.[Na+] (stereo not given) [Sodium ascorbate]	94.7 ± 14	87	90.3 ± 1.3	87	52 ± 6.5	92.3	77.3 ± 8.9	115 ± 31	120 ± 3
Cl.N=C(N)N [Guanidine HCl]	77.2 ± 10	96.3	96.5 ± 9.5	85.6	125 ± 4.1	126	79.1 ± 8.1	97.7 ± 5.6	135 ± 2.3
Nc1nc(=O)c2ncn(CCC(CO)CO)c2[nH]1 [Penciclovir]	115 ± 28	140	92.4 ± 6.6	95.3	84.4 ± 9.1	130	110 ± 5.5	123 ± 34	99.7 ± 8.5
